Screening data as filed in PubChem BioAssay.
Hits are enriched below; roughly 12% of the tested compounds scored in any of these assays.
Sfp PPTase inh: qHTS Assay for Inhibitors of Bacillus subtilis Sfp phosphopantetheinyl transferase (PPTase); 3.5% of 310,000 active; Potency, µM, hits mostly inhibitors; Biochemical Sfp PPTase activity, qHTS; AID 1490, 2009;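 also: the enzyme is Sfp with the accession as filed and its product quenches rhodamine fluorescence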
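Fluorescence-quenching assay: 15 nM Sfp-PPTase preincubated 15 min at room temperature with compound, then 5 uM rhodamine-CoA and 12.5 uM BHQ-2-labelled YbbR peptide added. Fluorescence (ex 525/em 598 nm) read at start and after 30 min; difference gives rate.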
TDP1 inh: qHTS Assay for Inhibitors of Tyrosyl-DNA Phosphodiesterase (TDP1); Tyrosyl-DNA phosphodiesterase 1 (Homo sapiens), Q9NUW8; AID 485290, 2010; 0.28% of 350,000 active; Potency, µM (doses to about 130 µM), actives largely listed as inhibitors; recombinant TDP1, AlphaScreen DNA substrate cleavage; also: nearly all actives have a fitted effect of over 40% in size
Target sequence (Q9NUW8 whole entry, looked up): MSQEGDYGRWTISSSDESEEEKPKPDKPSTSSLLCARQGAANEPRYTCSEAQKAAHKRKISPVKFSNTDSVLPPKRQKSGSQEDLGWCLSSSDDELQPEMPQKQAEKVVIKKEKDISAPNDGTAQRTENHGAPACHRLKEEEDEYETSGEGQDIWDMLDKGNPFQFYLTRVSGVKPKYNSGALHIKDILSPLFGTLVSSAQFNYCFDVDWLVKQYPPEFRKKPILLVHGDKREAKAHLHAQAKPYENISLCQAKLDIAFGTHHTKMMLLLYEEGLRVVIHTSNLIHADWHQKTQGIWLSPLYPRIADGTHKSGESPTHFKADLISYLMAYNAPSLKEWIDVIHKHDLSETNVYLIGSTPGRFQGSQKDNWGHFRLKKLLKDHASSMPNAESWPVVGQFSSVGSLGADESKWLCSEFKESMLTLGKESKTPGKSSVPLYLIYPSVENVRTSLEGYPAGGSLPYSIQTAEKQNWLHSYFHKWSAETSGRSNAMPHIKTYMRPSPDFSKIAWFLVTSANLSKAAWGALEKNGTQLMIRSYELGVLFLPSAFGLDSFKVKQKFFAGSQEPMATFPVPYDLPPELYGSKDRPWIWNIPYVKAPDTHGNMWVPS
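Here, a 5' biotin and 3' phosphotyrosine-FITC DNA oligonucleotide reports Tdp1 activity: intact substrate bridges AlphaScreen beads, while cleavage leaves a 3' phosphate and drops signal. All incubations at room temperature.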
HP1b chromo inh: HTS for Inhibitors of HP1-beta Chromodomain Interactions with Methylated Histone Tails. Chromobox protein homolog 1 (Homo sapiens), P83916. AlphaScreen HP1-beta / biotin-H3K9me3 peptide binding. Potency, µM (titrated, usually from 114 µM), usual class: inhibitors. 0.56% of 390,000 active; also: nearly all actives have a fitted effect of over 70% in size
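AlphaScreen: HP1-beta (50 nM) preformed 30 min with biotin-H3(1-18)K9me3 peptide (50 nM) in PBS pH 7.4, 0.01% Tween-20. Compound added for 30 min at RT, then streptavidin donor/nickel chelate acceptor beads (10 ug/mL) for 30 min.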
G9a block: qHTS Assay for Inhibitors of Histone Lysine Methyltransferase G9a; Potency, µM (doses to about 102 µM), usual class: inhibitors; Histone-lysine N-methyltransferase EHMT2 (Homo sapiens), Q96KQ7; 8.8% of 350,000 active; G9a H3K9 monomethylation, AlphaScreen, 2 h; AID 504332, 2011; also: nearly all actives have a fitted effect of over 75% in size
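AlphaScreen detection with an anti-monomethyl H3K9 antibody quantified product after a 2 h room-temperature reaction containing 500 nM biotinylated H3K9 peptide, 20 µM SAM and 20 nM enzyme, which had been preincubated 15 min with compound.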
BAZ2B inh: qHTS Assay for Inhibitors of BAZ2B. AlphaScreen BAZ2B-H3K14Ac peptide displacement. 4.4% of 360,000 active. Potency, µM (series often up to 114 µM), usual class: inhibitors. Bromodomain adjacent to zinc finger domain protein 2B (Homo sapiens), Q9UIF8; also: nearly all actives have a fitted effect of over 60% in size
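Inhibition is scored as reduced AlphaScreen emission. The BAZ2B/b-H3(5-23)K14Ac complex (50 nM each) in PBS pH 7.4, 0.01% Tween-20 meets compound (up to 110 uM) for 30 min at RT before bead addition.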
JMJD2A Tudor inh: qHTS Assay for Inhibitors of JMJD2A-Tudor Domain | Lysine-specific demethylase 4A (Homo sapiens), O75164 | AlphaScreen JMJD2A-Tudor / H3K4me3 peptide binding | Potency, µM (series often up to 114 µM), usual class: inhibitors | 4.4% of 390,000 active; also: nearly all actives have a fitted effect of over 50% in size
Numbers stand for hits; – = inactive; ? = inconclusive; · = no result given; [ ] = remark or other dose. Calls follow the shape of the dose curve; as a rule, active = well fitted curve in the direction sought with a large enough effect; inconclusive = small, poorly fitted or top-dose-only effect, or another doubt; inactive = no such curve, though single readings can be large; an effect the other way counts as inactive or inconclusive.

SMILES	Sfp PPTase inh	TDP1 inh	HP1b chromo inh	G9a block	BAZ2B inh	JMJD2A Tudor inh
CNC(=O)CSc1nnc(-c2cccc(S(=O)(=O)N3CCOCC3)c2)n1-c1ccc(F)cc1	–	–	–	?	–	–
Cc1c(-c2ccc(Cl)cc2)c(=O)oc2ccc(OC(=O)N3CCOCC3)cc12	·	–	–	–	–	–
CC(C)C(=O)Nc1ccccc1-c1nc2ccccc2[nH]c1=O	–	–	–	?	–	–
CC(C)(C)c1ccc(-c2n[nH]c(=S)n2C2CCCC2)cc1	–	–	–	7.9µM	–	?
COc1ccc(/C(O)=C2/C(=O)C(=O)N(CCN(C)C)C2c2ccccc2)cc1Cl (stereo not drawn)	–	–	–	–[12.7 µM]	?	–
CCc1ccc(-c2cn3c(n2)SCC3)cc1	–	–	–	44.7µM	?	–
CC(C)Oc1ccc(CNC(=O)CCCN2C(=O)c3cccnc3Oc3ccc(Cl)cc32)cc1	·	–	–	–	–	–
O=C1c2oc3ccc(Cl)cc3c(=O)c2C(c2ccco2)N1CCN1CCOCC1 (stereo not drawn)	–	–	–	11µM	–	–
O=C1NN(c2cccc(Br)c2)C(=O)/C1=C\c1ccc(N2CCOCC2)cc1	–	·	–	79µM	?	?
COc1ccccc1C(=O)NCCn1cc(SCc2ccc(C)cc2)c2ccccc21	·	–	–	–	–	–
Cc1ccc(OCc2cc(C(=O)N3CCc4[nH]cnc4C3c3ccccn3)no2)cc1C (stereo not drawn)	–	–	–	71µM	?	?
CCOc1ccc(N2C(=O)c3cccnc3C2Nc2ccc(C)cc2)cc1 (stereo not drawn)	–	–	–	?	–	–
c1cc(CN2CCCNCCNCCCNCC2)ccc1CN1CCCNCCNCCCNCC1	–	–	·	·	·	·
O=C(Nc1ccncc1)c1cc2ccccc2cc1O	·	·	–	–[2.33 µM]	–	–
COc1cc(C(=O)Nc2nc(C)c(Cc3ccc4c(c3)OCO4)s2)cc(OC)c1OC	–	–	?	4µM	–	?
O=C(Nc1nnc(Cc2ccccc2)s1)Nc1ccccc1F	–	–	–	–	–	–
CC(=O)Nc1ccc(S(=O)(=O)NC(CSc2ccc(C(=O)O)cc2[N+](=O)[O-])C(=O)O)cc1 (stereo not drawn)	–	·	–	50µM	?	–
CCCCn1c(-c2c(Cl)c(C)nn2C)n[nH]c1=S	–	–	–	8.9µM	–	13µM
O=C(CSc1ncnc2c1oc1ccccc12)c1cccs1	–	–	–	–	–	–
CCC(=O)/C=C1\Sc2ccc(OC)cc2N1CCO	–	–	–	–	–	–
CCOc1ccc(CNc2ccc3c(c2)ncn3C(C)(C)C)cc1	–	·	–	79.4µM	?	?
CCOc1ccc2[nH]c(=O)c(C(c3nnnn3CC3CCCO3)N3CCc4ccccc4C3)cc2c1 (stereo not drawn)	–	–	–	?	–	–
CCn1c(=O)[nH]c2ccccc2c1=O	–	–	–	–	–	–
CCOc1ccc(NC(=O)N2CCC(N3CCCCC3)CC2)cc1	·	–	–	–	–	–
COc1ccc(-n2c(Cc3cccn3C)nnc2SCC(=O)Nc2ccc(F)cc2)cc1	–	–	–	35µM	?	–
